# From PubChem BioAssay AID602399 (Sanford-Burnham Center for Chemical Genomics, 2012)
# The campaign covered roughly 360,000 compounds. About 2,800 (0.78%) were called active. Shown is part of a subset that was picked to be rich in actives. Unmarked numbers belong to inactive results. Cut-off read from the data, not from the text of the source: active = inhibition above about 26%; inactive = the rest.
# System: Nicotinate-nucleotide adenylyltransferase NadD (Staphylococcus aureus N315)
# Experiment: inhibitors of S. aureus NadD, primary screen, biochemical, colorimetric, uHTS (AID 602399)
# Conditions: purified NadD enzyme, colorimetric absorbance read-out; at 20 µM; hits give high values
row,Structure (SMILES),inhibition
1,Cc1cccn2c(=O)c3cc(C#N)c(=NC(=O)c4cccnc4)n(CC4CCCO4)c3nc12 (stereo not given),0.191%
2,COc1ccc(CCNC(=O)/C(C#N)=C2\N=C(NC(=O)c3cccs3)c3ccccc32)cc1,2.29%
3,Cc1ccccc1NC(=O)c1ccc(COc2ccc3c(C)cc(=O)oc3c2)cc1,1.94%
4,CCC(NC(=O)c1cc(COc2ccc(F)c(F)c2)on1)c1ccncc1 (stereo not given),48.1% (active)
5,CC(=O)c1cccc(OCc2cc(C(=O)NC(C)Cc3cccnc3)no2)c1 (stereo not given),-5.35%
6,CNC(=S)NNC(=O)c1oc2nc(-c3ccccc3)cc(-c3ccco3)c2c1N,11.9%
7,CCSC1=NCCN1C(=O)c1ccc(S(=O)(=O)N(CC)CC)cc1,3.55%
8,COc1ccc(-c2nc3cnccn3c2NC(C)(C)CC(C)(C)C)cc1O,-3.5%
9,CCOC(=O)N1CCN(S(=O)(=O)c2cc3c(cc2C)NC(=O)CO3)CC1,6.26%
10,CC(C)CC1C(=O)N(Cc2cn(CC3CCCCC3)nn2)CCS(=O)(=O)N1Cc1ccc(-c2ccc(Cl)cc2)cc1 (stereo not given),2.74%
11,Cc1ccc(C(=O)N2CCCC(c3ccccc3)=N2)cc1,-4.43%
12,COc1ccccc1-n1c(SCC(=O)O)nc2sc3c(c2c1=O)CCC3,-6.38%
13,C/C(=N\NC(=O)OC(C)(C)C)c1ccc[nH]1,-6.93%
14,N#Cc1ccc(CSc2ncccn2)cc1,-1.45%
15,Cc1cc(N2C(=O)C(O)=C(C(=O)c3ccc(C)o3)C2c2ccc(OCc3ccccc3)cc2)no1 (stereo not given),58.6% (active)
16,O=C(COc1ccc(/C=N/NC(=O)c2ccc(O)cc2)cc1)Nc1ccc([N+](=O)[O-])cc1,71.1% (active)
17,CCc1[nH]nc(C(=O)N2CCCC(CO)(Cc3ccc(F)cc3F)C2)c1C (stereo not given),1.03%
18,CC(=O)Nc1ccc(NC(=O)C(C)n2c3ccccc3c3nc(=O)cc(C)n32)cc1 (stereo not given),1.71%
19,CCCCc1cc(=O)oc2c(C)c(OCC(=O)N3CCC(C(N)=O)CC3)ccc12,-1.4%
20,O=C(Nc1ccc(S(=O)(=O)Nc2nccs2)cc1)c1cc(-c2ccncc2)nc2ccccc12,52.3% (active)
21,Cc1ccc(NC2CCCN(C(=O)CCC3(C)CC3)C2)cc1C (stereo not given),-4.9%
22,CC(=O)Nc1ccc(C(=O)Nc2cccc(S(=O)(=O)NC3=NCCC3)c2)cc1,7.82%

row,Structure (SMILES),inhibition
1,COc1cc(-c2noc(C3CCCN(S(=O)(=O)c4cccc(Cl)c4)C3)n2)cc(OC)c1OC (stereo not given),-12.5%
2,Cc1cc(C(=O)N/N=C/c2ccc(O)c([N+](=O)[O-])c2)c(C)n1-c1ccc(F)cc1,33.3% (active)
3,Cc1ccc(N2C(=O)C3N=NN(CC(=O)N4N=C(c5cccc6ccccc56)CC4c4ccccc4)C3C2=O)cc1 (stereo not given),45.4% (active)
4,Cc1cccc(C(=O)Nc2ccc(C(=O)/C=C/c3cccs3)cc2)c1,18.5%
5,CCOC(=O)C(Sc1ncc(C#N)c(N)n1)C(C)C (stereo not given),2.12%
6,COC(=O)c1sccc1NC(=O)CC1C(=O)NCCN1C(=O)Nc1ccc(F)cc1F (stereo not given),-5.08%
7,COc1ccc(CC(=O)Nc2c3c(nn2-c2cccc(Cl)c2)CS(=O)C3)cc1 (stereo not given),5.19%
8,O=C(NCC(O)c1nc2ccccc2[nH]1)c1ccc(Br)cc1 (stereo not given),-3.28%
9,CC(=O)Nc1ccc(S(=O)(=O)N2CCC(C(=O)NC3CC3)CC2)cc1,3.08%
10,CCCN(CCC)c1ccc(C(O)c2nnc(-c3ccccc3)o2)cc1 (stereo not given),3.67%
11,Cc1ccc(Cl)cc1N1CCN(C(=O)c2cccc3c(=O)c(C)c(-c4ccccc4)oc23)CC1,4.56%
12,CCOc1ccc(-c2n[nH]c(=S)n2/N=C/c2cc3c(cc2[N+](=O)[O-])OCO3)cc1,33.3% (active)
13,Cc1noc(C)c1NC(=O)Nc1ccc2c(c1)C(=O)N([C@H](C)CO)C[C@H](C)[C@@H](CN(C)C(=O)Nc1ccc(C(F)(F)F)cc1)O2,3.74%
14,COC(=O)c1ccc(/C=N/N2C(C)CCCC2C)cc1 (stereo not given),-8.27%
15,Cc1ccc(-c2nc(-c3cccnc3)sc2CC(=O)Nc2ccc(C)c(Cl)c2)cc1,30.9% (active)
16,COc1ccc(/C=C/C(=O)c2c(O)cc(OC)cc2OC)cc1,-0.858%
17,C[C@H]1COC(=O)[C@H](CC(=O)OC(C)(C)C)C/C=C\C[C@@H](CC(=O)N[C@H](CO)Cc2ccccc2)C(=O)N1,-1.24%
18,COc1ccc(NC(=O)/C(C#N)=C\c2cc(OC)c(OCc3ccc(C(=O)O)cc3)cc2Br)cc1,30.5% (active)
19,CCOc1ccc(CCN2C(=S)N([C@@H](CC(C)C)CN3CCC[C@@H]3CN3C(=S)NC[C@@H]3Cc3ccc(O)cc3)C[C@@H]2Cc2ccc(O)cc2)cc1,35% (active)
20,COc1ccc(-c2ccc(CN3C(C(C)C)C(=O)N(Cc4cn(CC5CCCCC5)nn4)CCS3(=O)=O)cc2)cn1 (stereo not given),4.8%
21,CCOC(=O)/C=c1\s/c(=C\c2ccc(C#N)cc2)c(=O)n1CC(=O)Nc1cccc(C)c1C,32.6% (active)
22,O=[N+]([O-])c1ccccc1/C=N/n1c(COc2ccccc2)n[nH]c1=S,4.33%

row,Structure (SMILES),inhibition
1,C[C@H](NC(=O)CC[C@H]1O[C@@H](n2ccc(=O)[nH]c2=O)[C@H](O)[C@@H]1O)c1cccc2ccccc12,-3.28%
2,O=C1NC[C@H](Cc2ccc(O)cc2)N(C[C@@H]2CCCN2C[C@H](Cc2ccccc2)N2C[C@H](Cc3ccccc3)N(CC3CCCCC3)C(=O)C2=O)C1=O,38.8% (active)
3,NS(=O)(=O)c1ccc(NC(=O)COC(=O)c2c3c(nc4ccccc24)/C(=C\c2ccc4c(c2)OCO4)CCC3)cc1,54.7% (active)
4,Cc1nn(C)c(C)c1Sc1ccccc1N,-4.87%
5,NC(CSC(c1ccccc1)(c1ccccc1)c1ccc(-c2ccccc2)cc1)C(=O)O (stereo not given),43.5% (active)
6,CCOC(=O)C1=C(C)c2ccccc2OC1C(=O)OCC (stereo not given),-1.62%
7,Cc1cc(C)c2nc(-c3cccnc3)cc(C(=O)Nc3ccc(S(=O)(=O)Nc4onc(C)c4C)cc3)c2c1,42.3% (active)
8,COc1ccc(C(=O)c2c(C)c(CCC#N)n3ccccc23)c(OC)c1,-8.39%
9,O=C(OCc1nnc(-c2ccccc2)o1)c1cc(=O)[nH]c2ccccc12,-0.542%
10,CN1CCN(C(=O)/C(=C\c2ccc3c(c2)OCO3)NC(=O)c2cccs2)CC1,-6.87%
11,Cc1cc(=O)[nH]c(SCc2ccc(Cl)cc2)n1,-4.15%
12,N#CNC1=NCN(CCc2ccccc2)CN1,3.37%
13,COC(=O)c1cn(C)c2ccc(S(=O)(=O)N3CC(C)CC(C)C3)cc2c1=O (stereo not given),0.79%
14,COc1cccc(/C=C/C(=O)Nc2ccc3c(c2)OCCO3)c1,-5.58%
15,COc1ccc(NS(=O)(=O)c2cc(NC(=O)CC(=O)c3ccc([N+](=O)[O-])cc3)ccc2C)cc1,44.2% (active)
16,COc1ccc(C)cc1NC(=O)c1ccc(-c2ccc(C(C)=O)cc2)o1,-8.65%
17,Cc1ccc(-n2c(SCC(=O)N/N=C/C=C/c3ccccc3[N+](=O)[O-])nc3ccccc3c2=O)cc1,35.1% (active)
18,CC(=O)N/C(=N/c1nc(C)cc(C)n1)Nc1ccc(F)cc1F,-3.78%
19,CCOc1ccc(NC(=O)c2ccc(CSc3nnnn3C)cc2)cc1,-3.76%
20,COc1ccc(NS(=O)(=O)c2ccc(NC(=O)C(C)(C(F)(F)F)C(F)(F)F)cc2)nn1,8.48%
21,COc1ccccc1N1CCN(c2nc(C)cc(=O)[nH]2)CC1,0.434%
22,O=C1NC(O)CCN1C1CC(O)C(CO)O1 (stereo not given),-1.72%

row,Structure (SMILES),inhibition
1,O=C1Nc2cc(Cl)c(Cl)cc2N(O)N1c1cc(Cl)cc(Cl)c1,-1.38%
2,C/C(=N\NC(=O)c1cc(-c2ccc(O)cc2)nc2ccccc12)c1cccnc1,5.99%
3,COc1cccc(C(=O)NC(=O)Nc2nc(C)cc(C(F)(F)F)n2)c1,1.69%
4,COc1ccccc1C(=O)N/C(=C/c1ccco1)C(=O)Nc1ccc(C(=O)O)cc1,1.58%
5,Cc1nc(CC(=O)NNS(=O)(=O)c2ccc(F)c(Cl)c2)cs1,-1.28%
6,CC(=O)c1c(C)n([O-])c2ccccc2[n+]1=O,4.16%
7,CCOc1ccc(NS(=O)(=O)c2ccc(C(=O)NCC3CCCO3)cc2)cc1 (stereo not given),-1.46%
8,O=C(CSc1nc(Nc2ccccc2)nc(N2CCOCC2)n1)Nc1cc(Cl)ccc1O,37.7% (active)
9,C=CCn1c(SCc2cccc(F)c2)nc2cc(C(=O)N3CCC(C(N)=O)CC3)ccc2c1=O,-4.38%
10,COc1cccc(-c2nn(-c3ccccc3)cc2/C=C(\C#N)C(=O)NCCCn2ccnc2)c1,29.3% (active)
11,CN(c1ccccn1)c1ncnc2[nH]ncc12,-2.6%
12,Cc1csc(NC(=O)CSc2ccc(-c3ccc(F)cc3)nn2)n1,0.514%
13,O=C(NNc1c2ccccc2nc2ccccc12)c1cc2ccccc2cc1O,50.6% (active)
14,O=C(CSc1nnc(COc2ccc(Cl)cc2)n1Cc1ccco1)N1CCNC1=O,4.26%
15,Cc1ccc(C2=NN(C(=O)CSc3nc(N)cc(N)n3)C(c3ccco3)C2)cc1 (stereo not given),4.52%
16,CCCCCCN1C[C@@H](O)[C@H](n2cc(COC(=O)c3ccccc3)nn2)C[C@@H]1c1ccc(Cl)cc1,7%
17,CCCCC[C@H](C)N1C[C@@H](COCc2ccccc2)Oc2cc(N3CCC[C@@H]3CO)ccc2S1(=O)=O,1.75%
18,CC(=O)c1ccc(Nc2nc(C(N)c3ccccc3Cl)cs2)cc1 (stereo not given),-4.95%
19,O=C1/C(=C/c2coc3ccc(O)cc3c2=O)SC(=S)N1c1ccccc1,44.8% (active)
